28 molecules from ChEMBL document CHEMBL1157539, “Thousands of chemical starting points for antimalarial lead identification” (Nature, 2010) can be followed below.

What all share (type): functional
Assay [1] has as its system Plasmodium falciparum. Nature of the assay: GSK_TCMDC: Inhibition of Plasmodium falciparum 3D7 in whole red blood cells, using parasite LDH activity as an index of growth. Test compounds present at 2uM.
For assay [2], the system named is Plasmodium falciparum. In words: GSK_TCMDC: Inhibition of Plasmodium falciparum Dd2 in whole red blood cells, using parasite LDH activity as an index of growth. Test compounds present at 2uM.
The subject of a further assay is HepG2. Nature of the assay: GSK_TCMDC: Percent inhibition of human HepG2 cell line. Test compounds present at 10uM.

For `COc1ccc(-n2nc(C)c3c2NC(=O)CC3c2ccccc2OCc2ccccc2F)cc1` (centres undefined), the results for the Inhibition in the assay on Plasmodium falciparum [1], in the assay with Plasmodium falciparum [2] and in the assay on HepG2 were 93%, 70% and 38%, respectively.
Turning to `O=C(c1cc(-c2ccccc2O)on1)N1CCN(C(c2ccccc2)c2ccccc2)CC1`, the Inhibition with Plasmodium falciparum [1] is listed as 97%; with Plasmodium falciparum [2] it was 88%; in the assay with HepG2, 12%.
Regarding `COc1ccc(Cc2c(C)nc3nc(N)nc(N)c3c2C)cc1.Cl`, the figures for the Inhibition in the assay on Plasmodium falciparum [1], in the assay with Plasmodium falciparum [2] and with HepG2 were 93%, 2% and 61%, respectively.
Regarding `O=C(NCc1cccc(F)c1)Nc1ccc(-c2cccc(-c3nc4ccccc4[nH]3)c2)cc1`, the Inhibition in the assay on Plasmodium falciparum [1] is 86%; in the assay with Plasmodium falciparum [2], 2%; with HepG2, 14%.
On the same counts, the results for `CC(C)(C)c1ccc(CNC(=O)c2ccc(-c3nc4ccc(Cl)cc4[nH]3)cc2)cc1` are 93%, 2% and 14%.
On the same counts, the results for `CC(Cc1ccc(C(=O)OC(c2ccccc2)c2ccccc2)cc1)NCC(O)c1ccccc1.Cl` (centres undefined) are 100%, 98% and 83%.
Take `c1ccc2cc3c(Nc4ccc(N5CCCCCC5)cc4)ccnc3cc2c1`: the figures for the Inhibition in the assay on Plasmodium falciparum [1], in the assay with Plasmodium falciparum [2] and with HepG2 were 94%, 76% and 10%, respectively.
Regarding `Fc1ccc2[nH]c(-c3ccc(-c4ccc(CN5CCC(CCN6CCCCC6)CC5)cc4)s3)nc2c1.O=C(O)C(F)(F)F`, the Inhibition in the assay with Plasmodium falciparum [1] was 100%; with Plasmodium falciparum [2], 100%; in the assay with HepG2, 96%.
With `O=C(NCc1cccc(C(F)(F)F)c1)c1ccc(-c2nc3cc(F)c(F)cc3[nH]2)cc1`, the Inhibition with Plasmodium falciparum [1] is recorded as 97%; in the assay with Plasmodium falciparum [2], 7%; in the assay on HepG2 it was 0%.
On the same counts, the results for `CC1CN(c2ccc3occ(C(=O)Nc4ccc(-c5ccncc5)c(Cl)c4)c3c2)CC(C)N1C.Cl` (centres undefined) are 100%, 96% and 14%.
Take `COc1ccccc1COc1c(C)nc(N)nc1N.Cl`: the Inhibition was 98% with Plasmodium falciparum [1], 1% with Plasmodium falciparum [2] and 32% in the assay with HepG2.
On the same counts, the results for `C=CC[C@H](C[C@H](O)[C@H](Cc1ccccc1)NC(=O)c1nn(-c2ccccc2)nc1C)C(=O)NC1CCCCC1` are 94%, 3% and 6%.
On the same counts, the results for `COc1ccc2nccc([C@@H](O)CN3CCC(NC(=O)Cn4nc(-c5ccc(C(F)(F)F)cc5)ccc4=O)CC3)c2c1` are 100%, 90% and 12%.
On the same counts, the results for `CCOC(=O)c1ccc(N2CCCCC2)c(NC(=O)C(Cl)(Cl)Cl)c1` are 96%, 97% and 11%.
As to `CCc1cn2c3c(cc(C(=O)N[C@@H](Cc4ccccc4)[C@H](O)CN[C@@H](C)CC)cc13)N(C)S(=O)(=O)CC2.O=CO`, the results for the Inhibition in the assay on Plasmodium falciparum [1], in the assay on Plasmodium falciparum [2] and in the assay on HepG2 were 99%, 98% and 2%, respectively.
On the same counts, the results for `CC1CN(c2ncc(-c3ccc(CNC4Cc5ccccc5C4)cc3)cn2)CC(C)N1.O=CO` (centres undefined) are 85%, 78% and 27%.
On the same counts, the results for `Cl.Oc1ccc2c(c1NCC1CCCCC1)CCCC2` are 99%, 99% and 11%.
On the same counts, the results for `O=C(Nc1cccc(CN2CCCN(Cc3ccc4c(c3)OCO4)CC2)c1)c1cc2ccccc2s1.O=C(O)C(F)(F)F` are 95%, 11% and 32%.
Turning to `O=c1cc(NCC2(CNCc3cn(Cc4ccccc4)c4ccccc34)CCCCC2)[nH]c2ccccc12`, the Inhibition in the assay on Plasmodium falciparum [1] worked out at 100%; in the assay on Plasmodium falciparum [2], 56%; with HepG2, 27%.
On the same counts, the results for `O=C(NC1CC1)c1ccc(N2CCCCN2CCc2ccccc2)c(C(F)(F)F)c1.O=C(O)C(F)(F)F` are 98%, 84% and 0%.
On the same counts, the results for `COc1ccc(NC(=O)Nc2ccc(-c3ccc(-c4nc5cccc(C)c5[nH]4)s3)cc2)cc1` are 100%, 96% and 74%.
Take `Cl.ON=C1CCc2cc(-c3nc(-c4ccc(OCCN5CCCCC5)cc4)[nH]c3-c3ccncc3)ccc21`: the Inhibition in the assay with Plasmodium falciparum [1] was found to be 99%; in the assay on Plasmodium falciparum [2], 54%; in the assay with HepG2 it was 73%.
On the same counts, the results for `CCN(CC)CCNC(=O)/C(=C/C=C/c1cc2cc(Cl)c(Cl)cc2[nH]1)OC` are 88%, 31% and 30%.
On the same counts, the results for `c1cncc(Oc2ccc(Nc3ccnc4cc(-c5cccc(CNCCN6CCOCC6)c5)ccc34)cc2)c1` are 100%, 99% and 14%.
On the same counts, the results for `CC(=O)c1ccc(-c2ccc(C(=O)NCCCCN3CCC(c4ccc5c(c4O)CCCC5)CC3)cc2)cc1` are 100%, 83% and 87%.
As to `N#Cc1cccc(NC(=O)Nc2cccc(-c3cccc(-c4nc5cc(F)ccc5[nH]4)c3)c2)c1`, the Inhibition with Plasmodium falciparum [1] was 100%; with Plasmodium falciparum [2], 66%; in the assay on HepG2, 60%.
For `Cc1nc(-c2nc(NCCc3ccncc3)ncc2-c2ccsc2)sc1C`, the figures for the Inhibition with Plasmodium falciparum [1], in the assay with Plasmodium falciparum [2] and with HepG2 were 92%, 87% and 10%, respectively.
Consider `CN(C)CCOc1ccc(NC(=O)Nc2ccnc3c(Br)cccc23)cc1Cl`, for which the Inhibition with Plasmodium falciparum [1] was 97%; in the assay with Plasmodium falciparum [2] it was 25%; in the assay with HepG2 it was 10%.
